Reference: the supplement of paper PMC6555819

Key:
Assay in all cases: PBM binding z-score (relative to random genomic background probes); higher = stronger binding; sequences stand for … in GC…GCGATTGACAGCGTAGAATGAAGG
[1] = tested on: RARb homodimer (NR concentration 270 nM)
In short: (§1)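 Binding buffer was PBS pH 7.4 with 2% milk, 0.02% Triton X-100, 1 mM DTT, 0.2 mg/mL BSA and 0.4 mg/ml salmon testes DNA. In it, ligand-free nuclear receptor dimers were incubated 1 h on custom Agilent 4×180K protein-binding microarrays carrying double-stranded probes. Antibodies against each partner (one per run) detected binding, and z-scores were calculated against random background probes after regression normalization of scanned fluorescence.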

[2] = tested on: RARg:RXRa (NR concentration 270 nM, RXRa partner concentration 90 nM)
In short: as §1

[3] = tested on: RARg homodimer (NR concentration 270 nM)
In short: as §1

[4] = tested on: RXRa DBDmut IVT, anti-RXR (DBD mutation: RXRa K156A/R161A, NR concentration 90 nM)
In short: as §1

[5] = tested on: RXRa homodimer (NR concentration 180 nM)
In short: as §1

[6] = tested on: THRa:RXRa (NR concentration 90 nM, RXRa partner concentration 90 nM)
In short: as §1

[7] = tested on: THRa homodimer (NR concentration 90 nM)
In short: as §1

[8] = tested on: VDR:RXRa (NR concentration 270 nM, RXRa partner concentration 90 nM)
In short: as §1

[9] = tested on: VDR homodimer (NR concentration 270 nM)
In short: as §1

Sequence | PBM binding z-score [1] | PBM binding z-score [2] | PBM binding z-score [3] | PBM binding z-score [4] | PBM binding z-score [5] | PBM binding z-score [6] | PBM binding z-score [7] | PBM binding z-score [8] | PBM binding z-score [9]
TATACAGGTTCAAAGGCCAGAGTACGAATGTCGA | 1.82 | 2.45 | 1.79 | 4.01 | 3.63 | 1.25 | -0.0522 | 3.76 | 4.75
CCTTACGGGTCTCGAGGTTATAGCACGACGAGCG | 0.421 | 0.66 | 0.422 | -0.815 | 1.27 | 1.05 | -0.08 | – | 0.435
ACTAGCAGGCCAAGTGTCACTCAAGATTAGTCCG | 0.681 | 0.433 | 0.865 | 0.117 | 0.215 | 0.0959 | -0.248 | -0.322 | -0.143
AGTCAAAGTTCATCTATGTAACGTAAGATATGCT | 3.77 | 5.2 | 6.01 | 4.69 | 4.74 | 1.92 | -0.492 | 4.75 | 4.62
GCTTACGGGTCAAAGGTGATAGCATGAATAGAAT | 2.94 | 5.62 | 4.21 | 2.43 | 7.79 | 3.15 | -0.0269 | – | 1.07
TCTATTAGTTGATTTGGGCAACCGAAACAGCGGA | -0.204 | 0.225 | 0.0812 | 1.3 | 0.406 | -0.0733 | 0.427 | – | 0.414
CCTTACGTGTCACTGACAGGTTATAGCATTTGGA | 1.37 | 1.71 | 1.21 | 0.934 | 0.941 | 0.816 | 0.847 | 0.871 | 0.842
ACTAGCAGGCCAAGGGGCACTCAAGATTAGTCCG | 0.873 | 0.423 | 0.766 | -0.00995 | 0.366 | 0.0441 | -0.582 | – | 0.169
ATCTCTAGGTAGCAAGTTCAGTGAAAGAGAGGAC | 1.48 | 0.743 | 0.963 | 0.543 | 0.352 | 0.972 | 0.46 | 1.35 | 2.36
ATCTCTAGGTAACTAGTTCAGTGAAAGAGAGGAC | 0.47 | 0.193 | 0.685 | -0.215 | 0.0901 | 0.996 | 0.507 | 0.369 | 0.877
ATATGTAGGTTCGCTGGGGTCATTCAGACTAGGC | 3.35 | 4.07 | 2.35 | 3.6 | 5.54 | 4.11 | 3.34 | – | 9.1
CCTAGCAGCCCAGGGTCACTCAAGCATTTCGCTT | 2.69 | 2.9 | 2.45 | 0.289 | 3.38 | 2.77 | 1.13 | 2.44 | 1.33
GCGACTGGGGCACCAGCAGGTTACCATAACTTAA | 0.971 | 1.13 | 0.678 | -0.795 | 0.401 | 1.07 | -0.0837 | -0.157 | -0.699
CCTTACGGGTCACGAGGTTAAAGCACGACGAGCG | 3.99 | 6.28 | 5.56 | 2.06 | 6.97 | 3.82 | 0.843 | 5.59 | 2.06
AGTCAAAGTTCACTAGGTAACGCAAGATTCAGCT | 3.66 | 5.13 | 6.21 | 4.25 | 4.24 | 2.08 | 0.154 | 3.39 | 3.32
CAAACTAGGTCACGAAAAGTCAAAGTCGAATGAC | 3.38 | 4.82 | 5.38 | 1.53 | 3.85 | 3.35 | 1.25 | 2.71 | 0.644
ATCTCTAGGTAAAAGTTCAGTGATTCCCGAGGAT | 2.44 | 1.69 | 2.11 | 0.773 | 1.47 | 1.2 | 0.435 | 1.05 | 1.8
GGAACGTGGGCAAGTTGATAGCAGAGTTTGATGG | -0.282 | -0.487 | -0.279 | 0.175 | -0.184 | -0.685 | -0.691 | -0.629 | 0.343
CCTGCTATGTCAATGGTCAGCTAAAGCAGCTCGC | 0.33 | 0.00581 | 0.0986 | 0.386 | -0.174 | -0.688 | -0.637 | – | -0.777
GCTAGTAGTTGAAAGGGCAACCGAATGATTCTCG | 1.73 | 1.22 | 0.96 | 0.488 | 1.47 | 0.474 | -0.735 | 0.183 | -0.34
TCTATTTGTTGAAGGGCAACCGACGAGTCCGTTT | 1.57 | 0.705 | 1.07 | 1.55 | 0.578 | 0.482 | 0.62 | 1.19 | 1.92
GTGCCAAGGTGAATAGGTCGTTGATGAGTAGGCG | 1.92 | 2.61 | 1.46 | -0.262 | 1.55 | 1.72 | 0.56 | – | -0.115
AGAATGAGGTTATACGTAGAACAGGGAAGAAAGT | 0.739 | 1.6 | 1.14 | 1.5 | 2.13 | 2.04 | 0.323 | 1.26 | 1.03
CCGACTGGGGCATAAGGTTACCCTAAGCCAGCCC | 1.42 | 1.27 | 0.806 | -0.487 | 1.07 | 1.79 | 1.55 | 0.27 | -0.217
CCTACTGGGGCAAAGGTTACCATACTCAGTACGA | 2.27 | 3.72 | 1.99 | 0.241 | 3.86 | 1.85 | -0.303 | – | 0.381
ACTAGCAGGACAAGGGTCACTCAAGATTAGTCCG | 3.75 | 4.12 | 3.61 | 0.928 | 3.68 | 3.04 | 0.529 | 3.05 | 2.01
